Drawing on PubChem BioAssay (NCI), this text covers growth for eight molecules.

Among the test systems are SR leukemia; RPMI-8226 leukemia; OVCAR-8 ovarian; OVCAR-5 ovarian; OVCAR-4 ovarian; SK-OV-3 ovarian; IGROV1 ovarian; OVCAR-3 ovarian; HS 578T breast; NCI/ADR-RES ovarian; T-47D breast; BT-549 breast; MDA-MB-435 melanoma; SW-620 colon; MCF7 breast; HCT-116 colon; HCC-2998 colon; KM12 colon.
Holding throughout (assay): NCI-60 one-dose screen, 48 h (100 = growth as untreated, 0 = no growth, -100 = all killed)
Common to all, as to details: 10 µM unless noted

This is part of a sample that, as a whole, favours compounds with a hit. Of some 83,000 tested, about 20% had one in any assay.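 Cells were grown in 96-well plates and exposed to the test compound at a single concentration for 48 hours; results are reported as percent growth, with values below 10 considered active.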 A number with no mark means an inactive call. The source made the active and inactive calls.

As for `COc1cc2ncnc(Nc3ccc(S(=O)(=O)Nc4nccs4)cc3)c2cc1OCCCN1CCCC1`, the growth with SR leukemia was 99.1%; in the assay with RPMI-8226 leukemia, 107%; in the assay with OVCAR-8 ovarian it was 99.7%; with OVCAR-5 ovarian, 109%; with OVCAR-4 ovarian, 110%; in the assay with SK-OV-3 ovarian, 98.6%. The growth with IGROV1 ovarian was 110%; with OVCAR-3 ovarian, 109%; with HS 578T breast it was 110%; in the assay with NCI/ADR-RES ovarian, 108%; with T-47D breast, 105%; in the assay with BT-549 breast it was 105%. Further, the growth was 99.7% with MDA-MB-435 melanoma; 103% in the assay with SW-620 colon; 99.6% with MCF7 breast; 97.3% in the assay with HCT-116 colon; 112% with HCC-2998 colon; 121% in the assay with KM12 colon.
Consider `CCOC(=O)C1=C(CC(O)c2ccc(OC)cc2OC)NC(=O)NC1c1ccccc1` (centres undefined), for which the growth in the assay on SR leukemia was 75.9%; with RPMI-8226 leukemia, 99.2%; with OVCAR-8 ovarian it was 109%; with OVCAR-5 ovarian, 88.7%; with OVCAR-4 ovarian it was 106%; with SK-OV-3 ovarian, 114%. Moreover, the growth with IGROV1 ovarian was 118%; in the assay with OVCAR-3 ovarian, 109%; in the assay with HS 578T breast, 117%; with NCI/ADR-RES ovarian it was 107%; with T-47D breast, 110%; in the assay with BT-549 breast it was 102%. Also, the growth in the assay on MDA-MB-435 melanoma was 99.4%; in the assay with SW-620 colon it was 115%; in the assay with MCF7 breast, 120%; with HCT-116 colon, 89.2%; with HCC-2998 colon, 90.6%; with KM12 colon, 115%.
For the molecule `COc1cc(/C=C2\C(=O)N(CCCOc3cc(O)c4c(=O)cc(-c5ccccc5)oc4c3)c3ccccc32)cc(OC)c1O`, the growth is 31.9% with SR leukemia; 86.7% in the assay with RPMI-8226 leukemia; 84.7% in the assay with OVCAR-8 ovarian; 110% in the assay on OVCAR-5 ovarian; 83.6% with OVCAR-4 ovarian; 91.6% in the assay on SK-OV-3 ovarian. The growth with IGROV1 ovarian was 77.2%; with OVCAR-3 ovarian, 44.5%; in the assay with HS 578T breast, 70.4%; with NCI/ADR-RES ovarian it was 64%; in the assay on T-47D breast, 44.6%; in the assay on BT-549 breast, 49.7%. Besides, the growth was -35.1% (active) in the assay on MDA-MB-435 melanoma; 38.4% with SW-620 colon; 48.9% with MCF7 breast; 63.7% in the assay with HCT-116 colon; 82.9% in the assay on HCC-2998 colon; 62.2% in the assay with KM12 colon.
With `Cc1cccc(N=Nc2cccc(C)c2)c1`, the growth is 108% in the assay on SR leukemia; 110% in the assay with RPMI-8226 leukemia; 103% in the assay with OVCAR-8 ovarian; 94.2% in the assay on OVCAR-5 ovarian; 107% in the assay with OVCAR-4 ovarian; 106% in the assay on SK-OV-3 ovarian. In addition, the growth with IGROV1 ovarian is 102%; in the assay on OVCAR-3 ovarian, 113%; in the assay with HS 578T breast, 117%; with NCI/ADR-RES ovarian, 108%; in the assay with T-47D breast, 110%; in the assay on BT-549 breast, 108%. Moreover, the growth in the assay with MDA-MB-435 melanoma was 100%; in the assay with SW-620 colon, 106%; with MCF7 breast, 97.5%; in the assay on HCT-116 colon, 111%; with HCC-2998 colon, 112%; with KM12 colon, 110%.
On to `COc1ccc2c(c1)c(-c1nc(-c3ccc4ccccc4c3)cs1)cn2C`, for which the growth is 49.9% with SR leukemia; 102% with RPMI-8226 leukemia; 95.3% in the assay with OVCAR-8 ovarian; 91.6% with OVCAR-5 ovarian; 94.3% with OVCAR-4 ovarian; 93% with SK-OV-3 ovarian. The growth is 85.9% in the assay with IGROV1 ovarian; 96.2% with OVCAR-3 ovarian; 97% in the assay with HS 578T breast; 98% in the assay on NCI/ADR-RES ovarian; 58% with T-47D breast; 89% with BT-549 breast. Also, the growth in the assay on MDA-MB-435 melanoma is 70.1%; in the assay on SW-620 colon, 73.4%; in the assay with MCF7 breast it was 30.8%; in the assay with HCT-116 colon, 87.9%; in the assay with HCC-2998 colon, 99.5%; in the assay on KM12 colon, 67.4%.
With `COC(=O)/C(CCC=C(C)C)=C1\[C@@H](OC(C)=O)C[C@@]2(C)[C@H]1C/C(=N/O)[C@H]1[C@@]3(C)CC/C(=N\O)[C@@H](C)[C@@H]3CC[C@@]12C`, the growth in the assay on SR leukemia was 66.2%; in the assay with RPMI-8226 leukemia, 46.3%; in the assay with OVCAR-8 ovarian, 90.4%; with OVCAR-5 ovarian it was 135%; in the assay on OVCAR-4 ovarian, 97.3%; in the assay on SK-OV-3 ovarian, 107%. Moreover, the growth with IGROV1 ovarian is 100%; with OVCAR-3 ovarian, 93.8%; with HS 578T breast it was 94.3%; in the assay on NCI/ADR-RES ovarian it was 102%; with T-47D breast it was 82.9%; in the assay with BT-549 breast it was 95.5%. Further, the growth with MDA-MB-435 melanoma was 98.6%; in the assay on SW-620 colon, 106%; with MCF7 breast, 55.1%; with HCT-116 colon, 101%; in the assay with HCC-2998 colon, 110%; in the assay with KM12 colon, 103%.
For `CC1(/C=C/c2ccc(-c3ccccc3)cc2)CCn2cnc3ncnc(c32)N1O` (centres undefined), the growth in the assay on SR leukemia was 18.3%; in the assay on RPMI-8226 leukemia it was 21.3%; in the assay with OVCAR-8 ovarian, 25.7%; in the assay with OVCAR-5 ovarian it was 47.9%; in the assay with OVCAR-4 ovarian, 36.6%; in the assay on SK-OV-3 ovarian, 19.8%. Also, the growth in the assay with IGROV1 ovarian is 15.3%; with OVCAR-3 ovarian it was 37.2%; in the assay on HS 578T breast, 55.5%; with NCI/ADR-RES ovarian, 3.15% (active); in the assay with T-47D breast, 37.8%; in the assay with BT-549 breast, 17%. The growth was 28.4% with MDA-MB-435 melanoma; 28.2% with SW-620 colon; 8.15% (active) with MCF7 breast; 20.2% with HCT-116 colon; 32.3% with HCC-2998 colon; 26% with KM12 colon.
In the case of `Cc1nc2sc(C(=O)Nc3cccc4ccccc34)c(N)c2cc1C(=O)c1ccccc1`, the growth in the assay with SR leukemia is 7.17% (active); with RPMI-8226 leukemia, 15.6%; with OVCAR-8 ovarian, 23.7%; in the assay on OVCAR-5 ovarian, 32.3%; with OVCAR-4 ovarian it was 51.8%; with SK-OV-3 ovarian it was 39.7%. In addition, the growth in the assay on IGROV1 ovarian is 24.8%; with OVCAR-3 ovarian, -26.4% (active); with HS 578T breast, 11.9%; in the assay on NCI/ADR-RES ovarian, 12.9%; in the assay on T-47D breast, 53.7%; in the assay on BT-549 breast, 15.2%. Also, the growth with MDA-MB-435 melanoma is -53% (active); in the assay on SW-620 colon, 21.9%; in the assay on MCF7 breast it was 17.9%; in the assay on HCT-116 colon it was 11.3%; in the assay with HCC-2998 colon, 10.3%; in the assay on KM12 colon it was 19.1%.
